# This excerpt belongs to a sample that is enriched for hits.
# Pf Dd2 growth = Plasmodium falciparum Dd2 growth inhibition. 120,000 compounds, 4.3% hits. Potency, µM (doses to about 28.9 µM), without a hit: at the highest dose activity, negative = inhibition, usual class: inhibitors. AID 1347417. P. falciparum Dd2 growth, SYBR Green, 72 h; active means well fitted inhibition curve with a large enough effect;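 further: plate controls were DMSO vehicle for no effect and reference drug for full effect; nearly all actives have a fitted effect of over 65% in size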
#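 Readout: SYBR Green fluorescence, 485 nm excitation, 535 nm emission, after ~16 h lysis at 37C. Before that, Dd2-infected red cells (2.5% hematocrit) grew 72 h with compound, 29 uM top final concentration.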
# * marks the source's active call; other numbers are inactive results; i = inactive; ! = a repeat was not active; [ ] = another dose, or the depositor's remark. Potency means the concentration at half of the fitted maximal effect.
SMILES,Pf Dd2 growth
CC(C)c1nc2c(c(-c3ccc(O)cc3)n1)CN(C(=O)c1ccccc1)CC2,-13.2%
COc1cc(C2CC(=O)N(Cc3cccc(F)c3)c3ccccc3S2)cc(OC)c1OC (configuration not stated),4.47µM*
Cc1ccc(C(=O)N2C(C(=O)NCC(C)C)COC23CCN(C(=O)c2cccc(Cl)c2)CC3)cc1 (configuration not stated),10µM*
COc1ccc(-c2nnc(SCC(=O)N3CCC(C)CC3)o2)cc1,-12.7%
O=C(NC1CCc2nnc(C3CC3)n2CC1)c1ccc(Cn2cncn2)o1 (configuration not stated),i
CCc1ccccc1NC(=O)C1CCC(CNS(=O)(=O)c2ccc3c(c2)CC(C)N3C(C)=O)CC1 (configuration not stated),-27.0%
CCC(CC)C(=O)NC[C@@H]1C=C(C)[C@H](Cc2nc3ccc(C(=O)OC)cc3[nH]2)C[C@H]1C(C)C,-1.4%
COc1ccc(NC(=O)c2c(C)oc3ccn(Cc4cccc(F)c4)c(=O)c23)cc1F,-16.6%
CCCN1C(=O)CC[C@H]2CN(C(=O)c3ccc4sccc4c3)CC[C@H]21,-11.9%
Cc1ccc(N2C(=O)N[C@@H]3CCN(C(=O)c4ccc(C(C)(C)C)cc4)[C@@H]3C2=O)cc1,-0.5%[44.1 µM]
O=C1CO[C@H]2CN(Cc3c[nH]c4ccccc34)C[C@H]2N1Cc1ccc(F)cc1,5.01µM*
CCc1ccc(NS(=O)(=O)c2ccc3[nH]cc(C(=O)NCCc4ccccc4)c(=O)c3c2)cc1,-13.4%
Cc1ccc(C)c(CN2C(=O)c3ccccc3S(=O)c3ccc(C(=O)NCc4ccccc4Cl)cc32)c1 (configuration not stated),-7.3%
COc1ccc(CN2CCc3nn(CC4CC4)c(=O)n3CC2)c(Cl)c1OC,-21.8%
CCOC(=O)C1=C(CN2CCN(c3cccc(Cl)c3)CC2)NC(=O)NC1c1ccc(Cl)cc1 (configuration not stated),i
COc1ccccc1NC(=O)[C@@H]1COCC(=O)N1Cc1ccc(OC)c(OC)c1,36.5%
Cc1cnc(C(=O)N2CCC(Oc3cccnc3)C2)cn1 (configuration not stated),2.8%
COc1ccc(CCNC(=O)[C@@H](C)C2CC[C@@]3(C)CC[C@H](NC(=O)c4ccncc4)[C@@H](C)[C@@H]3[C@H]2O)cc1OC (some centres not stated),i
Cc1ccc2nc(C3CCCN(Cc4cccc(-c5cccnc5)c4)C3)[nH]c(=O)c2c1 (configuration not stated),6.31µM*
COc1ccc(CC(=O)N2CCC3(CC2)CN(C(=O)c2ccc(Cl)cc2)CCO3)cc1,-7.5%
COc1cccc(C(=O)NCCC2CCN(C(=O)Nc3ccc(C)cc3)CC2)c1,i
CCc1ccc(NC(=O)[C@H](CSCc2ccccc2)N2Cc3ccccc3C2=O)cc1,i
Cc1cnn(CC(=O)N2CCCCCCNC(=O)CC2)c1,20.5%
O=C(O)C1CN(C(=O)N2CCOCC2)CCN(C2CCOCC2)C1 (configuration not stated),1.7%
CC(C)NC(=O)c1ccc(-c2nnc3ccc(NC(=O)C4CCC4)cn23)cc1,3.98µM*
SMILES,Pf Dd2 growth
O=C(C1CC1)N1CCN2C(=O)NC[C@H]2C1,24.2%[76.6 µM]
Cc1cccc(C(=O)N2CC(C(=O)N(C)C)C3(CCOCC3)C2)c1 (configuration not stated),-3.3%
COc1ccc(CN2Cc3[nH]cnc3C[C@H]2C(=O)NCc2ccc(C#N)cc2)c2ccccc12,-12.0%
O=C(NC1CCCC1)c1ccc2c(c1)N(Cc1ccccc1)C(=O)c1ccccc1S2,-24.1%
COc1ccccc1C(=O)CC1(O)C(=O)N(CC(N)=O)c2ccccc21 (configuration not stated),19.9%
O=C([C@@H]1C[C@@H](c2ccc(F)cc2)N(Cc2ccccc2)C1)N1CCN(c2ccccn2)CC1,7.08µM*
COCCNC(=O)c1nc(-c2cccc(C(F)(F)F)c2)c2ccccn12,i
CNC(=O)c1ccc2c(c1)NC(C)(CCCCc1ccccc1)CO2 (configuration not stated),i
COC[C@H]1C[C@@H](NCc2cccc(Cl)c2)[C@H](O)[C@@H]1O,i
CCOC(=O)c1cnc2ccc(OC)cc2c1NCCc1ccc(OC)c(OC)c1,1µM*
Nc1nc(C2CC(NC(=O)c3ccc(CO)cc3)C2)cc(=O)[nH]1 (configuration not stated),-10.8%
Cc1c(C(=O)N2CC[C@](C)(O)[C@@H](O)C2)[nH]c2c(F)cccc12,-11.6%
O=C(NCc1cccc(Cl)c1)c1ccc2nc(N3CCCCC3)sc2c1,i
COC(=O)c1cccc(-c2nc(C3CC(=O)N(c4ccc(Cl)cc4)C3)no2)c1 (configuration not stated),85.7%
COCCN1CC2CN(C(=O)CCCc3ccccc3)CC(C1)O2,11.2µM*
C=CCNC(=O)N1CC[C@@H](CC(=O)O)[C@@H](CC2=NCCc3cc(OC)ccc32)C1,-9.6%[44.1 µM]
Cc1ccccc1CN1Cc2nc(N3CCCC3)ccc2OCC1=O,10µM*
CC(C)c1ccc(C2c3c(oc4ccc(Cl)cc4c3=O)C(=O)N2CCCN2CCOCC2)cc1 (configuration not stated),6.31µM*
O=C(Nc1ccc2nnc(-c3ccc(C(=O)N4CCSCC4)cc3)n2c1)C1CCC1,2.24µM*
COCC(=O)NC1CCC12CCN(C(=O)C1CC1)CC2 (configuration not stated),-7.0%
Cc1ccc(Cn2cc(S(=O)(=O)c3ccc(Cl)cc3)c(=O)c3cc4c(cc32)OCO4)cc1,-0.7%
CNC(=O)[C@H]1C[C@H](Oc2ccccc2)CN1C(=O)CCc1nc2ccccc2s1,8.6%
O=C(NCCc1ccc(Cl)cc1)c1nc(-c2ccc(Cl)cc2Cl)c2ccccn12,-18.7%
CN1CCN(Cc2cn3c(=O)n(C)cc(-c4cccc(N(C)C)c4)c3n2)CC1,-3.7%[44.1 µM]
CC(C)N1CCN(C(=O)c2ccc(N3CC4CC(C3)[C@H]3CCCC(=O)N3C4)nc2)CC1 (some centres not stated),-24.4%
SMILES,Pf Dd2 growth
Cc1ccn(CC(=O)N2CCC3(CCCN(CCCc4ccccc4)C3)C2)n1 (configuration not stated),-27.2%
CC(C)(C)CC(=O)N[C@H]1C[C@@](O)(C(=O)NCC(N)=O)C[C@@H](O)[C@@H]1O,12.2%[44.1 µM]
O=C(Nc1cccc(Cl)c1)C1=NO[C@@H]2CN(CCc3ccccc3)C[C@H]12,19.0%[44.1 µM]
COc1ccc(C2(C(=O)N3CCC4(CC3)N(C)C(=O)CS4(=O)=O)CC2)cc1,-10.0%
COC1CCOC2(CCN(S(=O)(=O)c3ccccc3)CC2)C1 (configuration not stated),24.1%
COc1ccc2cc1Nc1ccc(cc1)C[C@H](NCC1CC1)C(=O)N(C)[C@@H](C(=O)Nc1ccccc1)C2,3.98µM*
Cc1ccc(OCc2nc(C3CCNC3)no2)cc1 (configuration not stated),-0.7%
Cc1cc(-c2cc3c(nc2-c2ccccc2)nc(C(=O)NC2CCN(C)CC2)n3C)ccn1,6.31µM*
COc1ccc(-c2noc([C@@H]3C[C@@H](O)CN3Cc3ccc(F)cc3)n2)cc1,i
Cc1cnn(C2(C(=O)O)CCN(C(=O)c3cnn4cccnc34)CC2)c1,-10.7%
Cc1noc(C)c1[S+](=O)([O-])N1CCC2(CC1)CC(=O)c1ccc(Cl)cc1O2,-10.0%
CN(C)CCNC(=O)c1ccc(-c2nn(C)c(=O)c3ccccc23)cc1,-27.3%
CN(Cc1ccc(OC(F)(F)F)cc1)C1CCCc2ccccc21 (configuration not stated),-17.3%[44.1 µM]
O=C(Nc1ccccc1)C1=NO[C@@H]2CN(Cc3cc(F)ccc3F)C[C@H]12,-24.9%[44.1 µM]
COc1ccc(-c2nc(CSCC(=O)N3CCN(c4cccc(C)c4C)CC3)c(C)o2)cc1OC,10µM*
CCCc1ccc(-c2ccc(C(=O)Oc3ccc(OCC)cc3)cc2)nc1,4.0%
CC(C)=CCN1CCCC2(Cc3ccccc3CNC2=O)C1 (configuration not stated),10µM*
CC(NC(=O)C1CCC1)C(=O)N1CCN(c2ccccn2)CC1 (configuration not stated),i

# Assay outcomes (PubChem)
